In general, AC50 refers to the midpoint of the concentration-response curve, whichever way the signal moves.

Activity calls are given as the source filed them. The calls were made as follows: active = hit-call score of the fitted dose curve at least 0.9, where 1 is the maximum; inactive = score below 0.9.

In PubChem BioAssay (EPA / NIEHS) one finds outcome and AC50 data, which are given here for six compounds.

Read-out in test [1]: Vascular endothelial growth factor receptor 2 (Homo sapiens) (UniProt P35968)
Description: BSK_4H_VEGFRII: BioMAP Diversity Plus: 4H Assay for Vascular endothelial growth factor receptor 2 (VEGFR2) Biomarker Activity (AID 2283031).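 As to AC50: cell-surface VEGFR2 protein level quantified by ELISA.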 As to conditions: primary human endothelial cells (HUVEC); actives raise or lower the signal. The method, boiled down:
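Primary human umbilical vein endothelial cells (4H system), 24 h exposure; cell-surface VEGFR2 measured by ELISA. Bidirectional fitting versus DMSO; cytotoxicity checked in parallel by SRB total-protein staining.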

Read-out in test [2]: Human Leukocyte Antigen - DR isotype (HLADR), HLA-DRA (gene 3122)
Briefly: BSK_BE3C_HLADR: BioMAP Diversity Plus: BE3C Assay for Human Leukocyte Antigen - DR isotype (HLADR) Biomarker Activity (AID 2283032). The conditions noted are these: primary human bronchial epithelial cells; actives raise or lower the signal. The method, boiled down:
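Cell-surface HLA-DR ELISA readout at 24 h after dosing in the BE3C primary human lung bronchial epithelial system; gain or loss of signal against DMSO, with parallel sulforhodamine B staining of total protein for overt cytotoxicity.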

Read-out in test [3]: Vascular cell adhesion molecule 1 (VCAM1), VCAM1 (gene 7412)
Description: BSK_4H_VCAM1: BioMAP Diversity Plus: 4H Assay for Vascular cell adhesion molecule 1 (VCAM1) Biomarker Activity (AID 2283033).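 As to outcome: cell-surface VCAM-1 protein measured by ELISA.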 The conditions noted are these: primary human endothelial cells (HUVEC); actives raise or lower the signal. The method, boiled down: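 VCAM-1 ELISA read 24 h after chemical dosing of HUVEC in the BioMAP 4H system, with gain or loss of signal fitted relative to DMSO. Parallel SRB staining (560 nm) checked overt cytotoxicity.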

Read-out in test [4]: Monokine induced gamma interferon (MIG), CXCL9 (gene 4283)
Briefly: BSK_BE3C_MIG: BioMAP Diversity Plus: BE3C Assay for Monokine induced gamma interferon (MIG) Biomarker Activity (AID 2283035). As to conditions: primary human bronchial epithelial cells; actives raise or lower the signal. The method, boiled down: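 hu bronchial epithelial 1° cells, 24 h cpd; MIG by ELISA; bidirectional fit, DMSO = baseline.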

Read-out in test [5]: Plasminogen activator inhibitor-1 (PAI1), SERPINE1 (gene 5054)
Description: BSK_BE3C_PAI1: BioMAP Diversity Plus: BE3C Assay for Plasminogen activator inhibitor-1 (PAI1) Biomarker Activity (AID 2283037). As to conditions: primary human bronchial epithelial cells; actives raise or lower the signal. The method, boiled down:
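PAI-1 was measured by ELISA in human primary bronchial epithelial cultures 24 h after chemical dosing, with cytotoxicity checked by SRB total-protein staining in parallel cultures. Activity was fitted in both directions relative to DMSO.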

Read-out in test [6]: urokinase plasminogen activator (uPA), PLAU (gene 5328)
Description: BSK_BE3C_uPA: BioMAP Diversity Plus: BE3C Assay for urokinase plasminogen activator (uPA) Biomarker Activity (AID 2283038).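 As to outcome: uPA protein level quantified by ELISA in cell cultures; uPA read one day after compound addition.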 As to conditions: primary human bronchial epithelial cells; actives raise or lower the signal. The method, boiled down:
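Primary human bronchial epithelial cells, uPA measured by ELISA 24 h after dosing. Bidirectional change relative to DMSO; cytotoxicity checked in parallel cultures by sulforhodamine B total-protein staining.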

Read-out in test [7]: Urokinase-type plasminogen activator receptor (uPAR), PLAUR (gene 5329)
Description: BSK_BE3C_uPAR: BioMAP Diversity Plus: BE3C Assay for Urokinase-type plasminogen activator receptor (uPAR) Biomarker Activity (AID 2283039).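 As to outcome: cells exposed to compound for one day before measurement.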 As to conditions: primary human bronchial epithelial cells; actives raise or lower the signal. The method, boiled down:
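uPAR levels were measured by ELISA after 24 h compound treatment of primary human bronchial epithelial cells, fitted in both directions relative to DMSO. Parallel SRB staining served as the cytotoxicity read-out.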

Read-out in test [8]: Interleukin-6 (IL6), IL6 (gene 3569)
Description: BSK_CASM3C_IL6: BioMAP Diversity Plus: CASM3C Assay for Interleukin-6 (IL6) Biomarker Activity for (AID 2283040). The conditions noted are these: primary human coronary artery smooth muscle cells; actives raise or lower the signal.

Read-out in test [9]: Tissue plasminogen activator (tPA), PLAT (gene 5327)
Description: BSK_BE3C_tPA: BioMAP Diversity Plus: BE3C Assay for Tissue plasminogen activator (tPA) Biomarker Activity (AID 2283041).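 As to outcome: tPA level quantified by ELISA one day after compound addition.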 As to conditions: primary human bronchial epithelial cells; actives raise or lower the signal. The method, boiled down:
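tPA measured by ELISA 24 h after dosing human primary bronchial epithelial cells (BE3C system). Changes in either direction were fitted against DMSO. Parallel cultures were stained with SRB to flag overt cytotoxicity.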

Read-out in test [10]: Interleukin-8 (IL8), CXCL8 (gene 3576)
Description: BSK_CASM3C_IL8: BioMAP Diversity Plus: CASM3C Assay for Interleukin-8 (IL8) Biomarker Activity (AID 2283042).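 Also: IL-8 protein level quantified by ELISA.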 The conditions noted are these: primary human coronary artery smooth muscle cells; actives raise or lower the signal.

Read-out in test [11]: Human Leukocyte Antigen - DR isotype (HLADR), HLA-DRA (gene 3122)
Description: BSK_CASM3C_HLADR: BioMAP Diversity Plus: CASM3C Assay for Human Leukocyte Antigen - DR isotype (HLADR) Biomarker Activity (AID 2283043).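 Also: cell-surface HLA-DR protein level quantified by ELISA.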 The conditions noted are these: primary human coronary artery smooth muscle cells; actives raise or lower the signal.

Read-out in test [12]: Macrophage colony-stimulating factor (MCSF), CSF1 (gene 1435)
Briefly: BSK_CASM3C_MCSF: BioMAP Diversity Plus: CASM3C Assay for Macrophage colony-stimulating factor (MCSF) Biomarker Activity (AID 2283044).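 Also: M-CSF protein amount quantified by ELISA after 24 h exposure.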 As to conditions: primary human coronary artery smooth muscle cells; actives raise or lower the signal.

Read-out in test [13]: Low-density lipoprotein receptor (LDLR), LDLR (gene 3949)
Briefly: BSK_CASM3C_LDLR: BioMAP Diversity Plus: CASM3C Assay for Low-density lipoprotein receptor (LDLR) Biomarker Activity (AID 2283045).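 Also: LDLR protein level on the cell surface quantified by ELISA.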 The conditions noted are these: primary human coronary artery smooth muscle cells; actives raise or lower the signal.

Read-out in test [14]: Monocyte Chemoattractant Protein-1 (MCP1), CCL2 (gene 6347)
Description: BSK_CASM3C_MCP1: BioMAP Diversity Plus: CASM3C Assay for Monocyte Chemoattractant Protein-1 (MCP1) Biomarker Activity (AID 2283046).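 Also: MCP-1 level quantified by ELISA 24 h after dosing.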 The conditions noted are these: primary human coronary artery smooth muscle cells; actives raise or lower the signal.

A short description of test [15]: BSK_CASM3C_Proliferation: Cell Proliferation Assessment in the BioMAP Diversity Plus: CASM3C Assay (AID 2283047).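 Also: sulforhodamine B total protein stain as relative cell number at 560 nm; sub-confluent cells exposed 48 h before staining; fitted both ways against DMSO so gain or loss of cell number.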 The conditions noted are these: primary human coronary artery smooth muscle cells.
Read-out in test [16]: Monokine induced gamma interferon (MIG), CXCL9 (gene 4283)
Description: BSK_CASM3C_MIG: BioMAP Diversity Plus: CASM3C Assay for Monokine induced gamma interferon (MIG) Biomarker Activity (AID 2283048).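 Also: MIG protein level measured by ELISA.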 The conditions noted are these: primary human coronary artery smooth muscle cells; actives raise or lower the signal.

Read-out in test [17]: serum amyloid A (SAA), SAA1 (gene 6288)
Briefly: BSK_CASM3C_SAA: BioMAP Diversity Plus: CASM3C Assay for serum amyloid A (SAA) Biomarker Activity (AID 2283049).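 Also: SAA protein level quantified by ELISA.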 As to conditions: primary human coronary artery smooth muscle cells; actives raise or lower the signal.

Test [18] in a line: BSK_CASM3C_SRB: Viability Assessment in the BioMAP Diversity Plus: CASM3C Assay (AID 2283050). The conditions noted are these: primary human coronary artery smooth muscle cells.
Read-out in test [19]: Transforming growth factor beta 1 (TGFb1), TGFB1 (gene 7040)
Briefly: BSK_BE3C_TGFb1: BioMAP Diversity Plus: BE3C Assay for Transforming growth factor beta 1 (TGFb1) Biomarker Activity (AID 2283036;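 as to outcome: TGF-b1 protein level measured by ELISA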). As to conditions: primary human bronchial epithelial cells; actives raise or lower the signal. The method, boiled down:
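ELISA readout of TGF-b1 from human lung bronchial epithelial primary cells, taken 24 h post-treatment. Gain or loss of signal fitted relative to DMSO baseline, with parallel SRB staining for overt cytotoxicity.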

On to `C=CC(=O)OCCC(F)(F)C(F)(F)C(F)(F)C(F)(F)C(F)(F)C(F)(F)C(F)(F)C(F)(F)F`, for which the result in test [1], in [2], in test [3], in test [4], in [5] and in test [6] was inactive. Also, the result in test [7], in test [8], in [9], in test [10], in test [11] and in test [12] was inactive. The result in test [13], in test [14], in test [15], in test [16], in [17] and in [18] was inactive.

Consider `O=C1OC2(c3ccccc31)c1cc(I)c(O)c(I)c1Oc1c2cc(I)c(O)c1I`, for which the AC50 in test [1] was 3.36 µM (active); in [2] it was 4.33 µM (active); in test [4], 19.9 µM (active); in test [19], 3.9 µM (active); in test [5] it was 4.07 µM (active); in test [6] it was 8.35 µM (active). Besides, the AC50 is 6.1 µM (active) in test [7]; 0.9 µM (active) in test [8]; 5.58 µM (active) in test [9]; 3.7 µM (active) in [12]; 6.12 µM (active) in test [14]. Also, the result in [10], in test [11], in test [13], in test [15], in [16] and in test [17] was inactive. Also, the result in test [18] was inactive.

On to `CN(C)CCOC(c1ccccc1)c1ccccc1`, for which the result in [1], in test [2], in test [4], in test [19], in test [5] and in test [6] was inactive. Further, the outcome in [7], in test [8], in test [9], in test [10], in test [11] and in [13] was inactive. Further, the outcome in test [14], in [15], in test [16], in test [17] and in [18] was inactive. In test [3], the concentration at half-maximal activity (AC50) was 2.03 µM (active).

Regarding `O=C1NS(=O)(=O)c2ccccc21`, the outcome in [1], in [2], in test [3], in test [4], in test [19] and in test [5] was inactive. In addition, the result in test [6], in test [7], in test [8], in [9], in test [10] and in test [11] was inactive. Also, the result in test [12], in test [13], in [14], in test [15], in test [16] and in test [17] was inactive. In addition, the outcome in test [18] was inactive.

On to `N=C(N)c1ccc(OCCCCCOc2ccc(C(=N)N)cc2)cc1`, for which the result in test [1], in [3], in test [4], in test [19], in test [7] and in test [9] was inactive. Besides, the result in test [13], in test [14], in [16], in [17] and in test [18] was inactive. The AC50 in [2] is 22.7 µM (active); in test [5], 10.3 µM (active); in test [6] it was 17.5 µM (active); in test [8], 20.7 µM (active); in test [10], 24.1 µM (active); in test [11], 17.5 µM (active). Moreover, the AC50 in [12] was 15 µM (active); in test [15], 12.4 µM (active).

As to `CCCCC(CC)C(=O)O` (stereo unspecified), the result in [1], in test [2], in test [3], in test [4], in test [19] and in test [5] was inactive. Besides, the outcome in test [6], in test [7], in test [8], in test [9], in test [10] and in [11] was inactive. In addition, the result in [12], in [13], in test [14], in [15], in test [16] and in [17] was inactive. Further, the result in test [18] was inactive.
